According to ChEMBL document CHEMBL4296183, “CO-ADD screening of NIH NCI Natural Product Set III” (2020):
Potency and affinity values are given separately.

system: Cryptococcus neoformans; settings: Concentration 20 uM; ASSAY_TEST Inhibition of Fungal Growth; detection method Resazurin; Absorption (OD600-OD570); plate type 384well; NBS; CORNING #3640

Compound | Inhibition [%]
CC(=O)O.COc1ccc2c(=O)oc3c(OC)cc(CCN(C)C)c4c(=O)oc1c2c34 | -6.47
CC1=C2[C@H]3OC(=O)[C@@H](C)[C@@H]3CC[C@@]2(C)C=C/C1=N\O | -9.56
COC1/C=C\C=C(/C)C(=O)NC2=CC(=O)C(N)=C(CC(C)CC(OC)C(O)C(C)/C=C(\C)C1OC(N)=O)C2=O (stereo not given) | -11.91
COc1cc([C@@H]2c3cc4c(cc3[C@@H](OC3OC5CO[C@@H](c6cccs6)OC5C(O)C3O)[C@H]3COC(=O)[C@H]23)OCO4)cc(OC)c1O (stereo not given in full) | -9.1
O=c1oc2c(O)c(O)cc3c(=O)oc4c(O)c(O)cc1c4c23 [ELLAGIC ACID] | -7.36
O=C1c2cc(O)c(O)cc2O[C@H](c2ccc(O)c(O)c2)[C@H]1O | -13.12
COC(=O)NC1C(C)OC(OC2C/C=C(/C)C3C=CC4C(OC5CC(OC6CCC(OC7CC(O)C(OC8CCC(O)C(C)O8)C(C)O7)C(C)O6)C(OC(C)=O)C(C)O5)C(C)CC(C)C4C3(C)/C(O)=C3/C(=O)OC4(CC(C=O)=CC(O)C4/C=C\2C)C3=O)CC1(C)[N+](=O)[O-] (stereo not given) | -14.96
COc1ccc(C2CC(=O)c3c(O)cc(OC4OC(CO)C(O)C(O)C4OC4OC(C)C(O)C(O)C4O)cc3O2)cc1O (stereo not given) | -13
CCC1NC(=O)C(NC(=O)c2ncccc2O)C(C)OC(=O)C(c2ccccc2)NC(=O)C2CC(=O)CCN2C(=O)C(Cc2ccccc2)N(C)C(=O)C2CCCN2C1=O (stereo not given) | -7.49
CC1(C)CCCC2(C)C3=C(CCC12)C(=O)OC3 (stereo not given) | -15.17
CN1CCc2cc3c(cc2C(=O)Cc2ccc4c(c2C1)OCO4)OCO3.Cl [PROTOPINE HYDROCHLORIDE] | -6.39
CCCCCc1cc(O)cc2c1Oc1cc(O)cc(C(=O)CCCC)c1C(=O)O2 | -14.32
Cc1cc2nc3[nH]c(=O)[nH]c(=O)c3nc2cc1C [LUMICHROME] | -5.45
CC(C)=CCc1c2c(c3occ(-c4ccc(O)c(O)c4)c(=O)c3c1O)C=CC(C)(C)O2 [POMIFERIN] | -8.85
COC(=O)[C@]1(C)CCC[C@]2(C)C3=CC(=O)[C@@]4(C(C)C)O[C@H]4[C@]3(O)CC[C@@H]12 | -11.73
COc1ccc2c(c1OC)C(=O)O[C@@H]2[C@H]1c2c(cc3c(c2OC)OCO3)CCN1C [NOSCAPINE] | -6.69
CCCCCCCCCCCCCCCC(=O)O[C@@H]1[C@@H](C)[C@@]2(O)[C@@H](C=C(CO)C[C@]3(O)C(=O)C(C)=C[C@@H]23)[C@H]2[C@]1(OC(C)=O)[C@]2(C)CO | -11.83
CC[C@]1(O)C[C@H]2CN(CCc3c([nH]c4ccccc34)[C@@](C(=O)OC)(c3cc4c(cc3OC)N(C=O)[C@H]3[C@@](O)(C(=O)OC)[C@H](OC(C)=O)[C@]5(CC)C=CCN6CC[C@]43[C@@H]65)C2)C1.O=S(=O)(O)O [VINCRISTINE SULFATE] | -1.83
O=C(O)CCCCCCC[C@@H](O)[C@@H](O)CCCCCCO | -6.7
COC(=O)C1C(O)CCC2CN3CCc4c([nH]c5ccccc45)C3CC21 (stereo not given) | -9.85
C=C1C(=O)O[C@@H]2[C@H]3O[C@]3(C)CC/C=C(\C)CC[C@@H]12 | -8.82
CCCCCCCCCCCCCCCCCCOCC(O)CO (stereo not given) [BATILOL] | 0.87
C=C1C(=O)OC2CC1C(O)C/C(C)=C/CC/C(C)=C/C(O)CC2C (stereo not given) | -14.61
CC(C)=CC(=O)OC1C2C(C)C(=O)OC2C(O)C(C)C2C=CC(=O)C21C (stereo not given) | -5.72
CC(=O)CCCCn1c(=O)c2c(ncn2C)n(C)c1=O [PENTOXIFYLLINE] | -13.02
